From PMC4336329 (PLoS ONE, 2015)
The campaign covered roughly 310,000 compounds. About 14,000 (4.5%) showed an effect of 50% or more. Effects have a minus sign here. The list comes from a sample in which strong results are over-represented; it also holds similar structures and randomly drawn compounds.

Molecular target: human ether-à-go-go-related gene (hERG) potassium channel (human, UniProt Q12809)
Assay: primary screen, population patch clamp on CHO cells stably expressing hERG; higher = less effect of the substance
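Further: peak tail current of the secondary pulse compared with the same well before compound.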

Chain of human ether-à-go-go-related gene (hERG) potassium channel (Q12809 whole entry, looked up): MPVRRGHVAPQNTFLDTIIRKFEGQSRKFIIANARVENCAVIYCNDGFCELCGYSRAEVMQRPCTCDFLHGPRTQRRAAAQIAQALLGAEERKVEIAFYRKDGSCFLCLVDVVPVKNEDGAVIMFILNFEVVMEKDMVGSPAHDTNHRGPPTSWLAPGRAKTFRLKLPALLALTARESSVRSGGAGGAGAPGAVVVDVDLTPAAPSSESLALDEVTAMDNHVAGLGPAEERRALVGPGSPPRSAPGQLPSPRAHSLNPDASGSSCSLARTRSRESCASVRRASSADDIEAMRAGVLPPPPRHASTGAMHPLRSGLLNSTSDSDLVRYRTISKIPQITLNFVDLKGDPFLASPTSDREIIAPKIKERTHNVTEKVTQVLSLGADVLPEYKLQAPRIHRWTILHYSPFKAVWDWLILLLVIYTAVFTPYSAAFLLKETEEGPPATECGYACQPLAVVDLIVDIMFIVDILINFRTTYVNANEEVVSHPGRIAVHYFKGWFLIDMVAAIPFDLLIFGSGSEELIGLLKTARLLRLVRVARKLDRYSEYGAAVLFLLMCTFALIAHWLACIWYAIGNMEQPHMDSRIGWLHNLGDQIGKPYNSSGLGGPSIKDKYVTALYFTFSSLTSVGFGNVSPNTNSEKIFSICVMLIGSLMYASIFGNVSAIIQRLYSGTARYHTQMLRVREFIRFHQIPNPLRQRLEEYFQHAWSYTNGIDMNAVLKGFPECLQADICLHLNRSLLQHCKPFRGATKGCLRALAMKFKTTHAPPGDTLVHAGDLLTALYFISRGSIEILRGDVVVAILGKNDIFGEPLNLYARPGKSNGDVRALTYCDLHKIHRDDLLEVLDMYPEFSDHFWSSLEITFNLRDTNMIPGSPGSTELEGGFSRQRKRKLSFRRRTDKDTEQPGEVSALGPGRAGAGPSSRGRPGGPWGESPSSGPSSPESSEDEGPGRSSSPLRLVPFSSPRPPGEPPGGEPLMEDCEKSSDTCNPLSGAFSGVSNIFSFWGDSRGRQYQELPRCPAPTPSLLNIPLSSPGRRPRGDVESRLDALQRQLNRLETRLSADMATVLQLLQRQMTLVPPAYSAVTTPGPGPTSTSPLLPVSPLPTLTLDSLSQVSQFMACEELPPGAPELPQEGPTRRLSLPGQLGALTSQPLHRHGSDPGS

Row | Compound | hERG current change (%, negative = inhibition) at 10uM [%]
1 | Cn1c2c(c(=O)c3ccccc31)CCC(C)(C)O2 | -3.57
2 | CC1CCCC(N2CCN(C(=O)c3cccc(F)c3)CC2)C1.O=C(O)C(=O)O (centres unmarked) | -6.93
3 | COc1ccc(C2NC(C(=O)O)CS2)cc1COCC(F)(F)F (centres unmarked) | 3.38
4 | CC(=O)NS(=O)(=O)c1ccc(NC(=O)c2ccc(S(=O)(=O)N3CCCC3)cc2)cc1 | -0.257
5 | Cc1ccc(C(=O)c2cc([N+](=O)[O-])ccc2N2CC(C)OC(C)C2)cc1 (centres unmarked) | -0.127
6 | Cn1c(N)c(C(=O)COC(=O)C2CCCCC2)c(=O)n(C)c1=O | -11.2
7 | COc1ccc(N2CCN(CCOc3ccc4c(C)cc(=O)oc4c3)CC2)cc1 | -26.1
8 | O=C(CCCC(=O)N(CC(=O)NC1CCCC1)Cc1ccc2c(c1)OCO2)Nc1ccccn1 | -26.5
9 | Cc1onc(-c2ccccc2)c1C(=O)NCc1ccccc1F | 7.62
10 | COc1ccc(/C=N/NC(=O)c2ccccc2NC(=O)c2ccco2)c(OC)c1 | 15.3
11 | CSc1ccc(CN(C)CC(=O)NCc2ccccc2)cc1 | -52.5
12 | CCCC(c1nnnn1C(C)(C)C)N1CCN(C(=O)c2ccco2)CC1.Cl (centres unmarked) | -12.8
13 | CCN(CC)C(=O)C1CCCN(Cc2cccc(F)c2)C1 (centres unmarked) | 7.43
14 | CN(CC(O)COc1ccc2ccccc2c1)C1CCCCC1.Cl (centres unmarked) | -45.2
15 | Cc1ccccc1NC(=O)COc1coc(CN2CCN(c3ccccc3)CC2)cc1=O | -21.1
16 | Cc1c(OCC(F)(F)F)ccnc1CSc1nc2ccccc2[nH]1 | 20.6
17 | COc1ccc(CNC(=O)c2c(C)nc3ccccn23)cc1 | -12.1
18 | C[C@H](NC(=O)[C@@H]1Cc2ccccc2CN1)C(=O)Nc1ccc2c(c1)OCCO2 | 3.18
19 | Cc1cccc(-c2nc3ccccc3c(=O)n2NC(=O)/C=C/c2ccc([N+](=O)[O-])cc2)c1 | -60.7
20 | CC(C)(C)c1ccc(-c2conc2N)cc1 | 5.58
21 | Cl.NC(N)=NC(=O)c1nc(Cl)c(N)nc1N.O | -0.314
22 | CCCCNc1nc(N)nc(-c2cc(Cl)ccc2O)n1 | 20.9

Row | Compound | hERG current change (%, negative = inhibition) at 10uM [%]
23 | Cc1sc2nc(C)n(/N=C/c3ccccc3O)c(=O)c2c1C | -7.37
24 | COC(=O)CCSc1cc([N+](=O)[O-])cc2c1c(C1OCCS1)nn2-c1ccccc1 (centres unmarked) | 3.61
25 | CCC(C(=O)N1CCN(c2ncccn2)CC1)c1ccccc1 (centres unmarked) | -0.742
26 | Cc1cccc(C)c1NC(=O)CN(C)CC(=O)N(C)CC(=O)Nc1ccccc1Br | 14
27 | O=C(c1ccco1)N1CCN(CCOc2ccccc2)CC1 | 0.652
28 | C[C@@H](NCCc1ccc(O)cc1)[C@@H](O)c1ccc(O)cc1.Cl | -11.5
29 | OCC[C@H]1C[C@H](O)[C@@H](O)[C@]2(OCc3ccccc32)O1 | 11.9
30 | COc1ccc(S(=O)(=O)N[C@@H](Cc2ccccc2)C(=O)N2CC[C@@]3(O)CCCC[C@H]3C2)cc1 | -14.9
31 | O=C(Nc1ccc(S(=O)(=O)Nc2ncccn2)cc1)c1cccc(S(=O)(=O)N2CCCC2)c1 | -4.1
32 | CCN(Cc1ccccc1)C(=O)COC(=O)c1cc(S(=O)(=O)Nc2c(C)n(C)n(-c3ccccc3)c2=O)ccc1C | -74.9
33 | COc1ccc(S(=O)(=O)c2cnc3ccc(OC)cc3c2N2CCC3(CC2)OCCO3)cc1 | -28.5
34 | COc1ccc(CCN(C)Cc2ccc(C(=O)Nc3ccccc3)cc2)cc1OC | -67.3
35 | CCOC(=O)c1ccc(NC(=O)CCc2nnc3ccc(N4CCCC4)nn23)cc1 | 5.84
36 | c1csc(-c2nc(NCCCN3CCOCC3)c3ccccc3n2)c1 | -50.7
37 | CC(C(=O)NC(N)=O)N1C(=O)NC(c2ccccc2)(c2ccccc2)C1=O (centres unmarked) | -14.9
38 | Cc1cc(C)cc(N=c2c([N+](=O)[O-])nn(-c3cccc(Cl)c3)n2O)c1 | -6.03
39 | CCCCN(CCCNC(=O)Cn1nc(CC)n2c(cc3sc(C)cc32)c1=O)Cc1ccccc1 | -47.1
40 | CCN(CCCNC(=O)C1CCC(=O)N1C1CCCC1)c1cccc(C)c1 (centres unmarked) | -2.31
41 | CCSc1ncnc2c1sc1nc3c(cc12)COC(C)(C)C3 | -2.04
42 | Cc1occc1-c1nnc(SCC(=O)NCCc2ccccc2)n1C(C)c1ccccc1 (centres unmarked) | -31.8
43 | Cc1cccc(NC(=S)N(CCCN2CCOCC2)Cc2ccccn2)c1 | -22.3
44 | O=C(NCc1ccccn1)c1ccc(NS(=O)(=O)c2cccc(Cl)c2)cc1 | 7.73

Row | Compound | hERG current change (%, negative = inhibition) at 10uM [%]
45 | COC(=O)CC1(CC(=O)OC)C(=O)N(c2ccccc2)C(=O)N(c2ccccc2)C1=O | 11.7
46 | CCN(Cc1ccc(C#CCCO)cc1)CC1CCCN(CCc2cccc(OC)c2)C1 (centres unmarked) | -58.5
47 | O=C(CCC1CCCC1)N1CCC(N2CCN(c3ccccc3)CC2)CC1 | -66.6
48 | Fc1ccc(C2CCCN2Cc2nc(Cc3ccccc3)no2)cc1 (centres unmarked) | -15.2
49 | CN(Cc1cccc(Cl)c1)C(=O)C1CCN(C(=O)Nc2ccccc2)CC1 | -55.9
50 | COc1ccc(N2C(=O)CC(N3CCN(c4ccccc4)CC3)C2=O)cc1 (centres unmarked) | 8.93
51 | COc1ccccc1COCC(O)CN1CCCCC1CO.O=C(O)C(=O)O (centres unmarked) | 18.6
52 | Cn1c(NCc2ccco2)nc2c1c(=O)n(Cc1ccc(Cl)c(Cl)c1)c(=O)n2C | -15.6
53 | O=C(NCCC1=CCCCC1)c1cc(COc2ccc(F)cc2Cl)on1 | 10.4
54 | O=C(Nc1ccc(F)cc1)c1ccc(S(=O)(=O)N2CCOCC2)o1 | -13.1
55 | CCN(CC)CCCNC(=O)c1cn(CC)c2ccc(S(=O)(=O)N(C)C3CCCCC3)cc2c1=O | -75.7
56 | CN1CCN(C(=O)C2=C[C@H](c3coc4ccccc4c3=O)C[C@H](OCCCCO)O2)CC1 | -20.3
57 | N#Cc1cccc(NC(=O)CN2CCCCCC2)c1 | -10.9
58 | COc1cc(OC)cc(-c2nc(-c3ccccc3)no2)c1 | 5.45
59 | c1cncc(C2CCCCN2)c1 (centres unmarked) | -6.38
60 | O=C(CN1CCOCC1)Nc1ccccc1F | 0.862
61 | COc1ccc(CCNC(=O)CSc2nc(N)cc(=O)[nH]2)cc1OC | 29.6
62 | CCC1(c2ccccc2)NC(=O)N(CC(=O)Nc2ccccc2C(=O)NC2CCCC2)C1=O (centres unmarked) | -53.8
63 | Cc1csc(NC(=O)CSc2nnc(-c3ccoc3C)n2Cc2ccco2)n1 | -82
64 | N#Cc1ccc(OCCN2C(=O)NC3(CCSC3)C2=O)cc1 (centres unmarked) | -57.2
65 | COc1cccc(-c2cc(C(=O)NCCc3ccccc3)no2)c1 | 11.9
66 | CCC1Oc2ccccc2N(CC(=O)NCCCN2CCOCC2)C1=O (centres unmarked) | -4.71

Row | Compound | hERG current change (%, negative = inhibition) at 10uM [%]
67 | O=C(CCSCc1cccc(Cl)c1)NCCc1ccc(Cl)cc1 | 4.09
68 | Cc1ccc(C)c(NC(=O)CN(C)C(=O)c2ccc(Cl)nc2)c1 | -7.48
69 | COc1ccc(C(CCN2CCOCC2)c2c(O)cc(OC)cc2OC)cc1 (centres unmarked) | -47.1
70 | O=C(Nc1ccc(S(=O)(=O)N2CCCCCC2)cc1)c1ccc(Br)o1 | -14.5
71 | O=C(Nn1c(COc2ccccc2)nc2ccccc2c1=O)C(Cl)(Cl)Cl | 9.26
72 | O=C(CCS(=O)(=O)c1ccc(Br)cc1)N1CCN(c2ccc(F)cc2)CC1 | -66.3
73 | O=C(Nc1ccc(Cl)c(C(F)(F)F)c1)NC1CC2CCCC(C1)N2Cc1ccccc1 (centres unmarked) | -71
74 | Cc1c(Cl)cccc1NC(=O)Nc1ccn(C)n1 | 5.52
75 | CCSc1sccc1C1C(C#N)=C(N)N(c2cccnc2)C2=C1C(=O)CC(C)(C)C2 (centres unmarked) | -50.4
76 | Cc1ccccc1NC(=O)c1[nH]cnc1C(=O)NN | 9.21
77 | COc1ccc2nc(N3CCN(C(=O)C4COc5ccccc5O4)CC3)sc2c1 (centres unmarked) | -61.2
78 | O=C(CSc1ccccc1C(=O)NCc1ccccc1)NC1CCCCCCC1 | -8.1
79 | O=C(N/N=C/c1ccc[nH]1)c1ccccc1OCc1ccccc1Cl | -25.5
80 | C(=C\c1ccccc1)/C=N/Nc1nc(N2CCOCC2)nc(N2CCOCC2)n1 | -9.68
81 | Cc1nonc1NC(=O)CSc1nnc(-c2ccoc2C)n1C | 4.89
82 | Cc1ccsc1C(=O)N1CCC(CO)(Cc2ccccc2)CC1 | 17.6
83 | CSc1ccc(CCNC(=O)c2cc(-c3ccccc3)c(N3CCOCC3)s2)cc1 | -1.02
84 | Cc1ccc(C(=O)N/C(=C\c2sccc2C)C(=O)NCc2ccncc2)cc1 | -30.5
85 | C=CCNC(=S)Nc1ccc(OC)c(S(=O)(=O)N2CCOCC2)c1 | -10.3
86 | O=C(NCC1CCCO1)c1ccc(COc2ccc(Cl)cc2)cc1 (centres unmarked) | -11.9
